Records with an inconclusive call do not appear. The source made the active and inactive calls.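 Rule for the calls, unless noted: active = viability at or under a set limit in both replicates, limit being median viability minus 3 SD (cut at about 48% in these data, passing the limit was not always enough); inconclusive = at or under the limit in just one replicate; inactive = at or above the limit in both replicates.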

Data on ten compounds can be found in PubChem BioAssay.

Test [1] in a line: reducers of endogenous Her2 protein level, primary screen, SKBR3 breast tumor cells, AlphaScreen, ATP viability (AID 461;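 active = Her2 level under about 52% in both replicate screens, with viability over 70% of control, limit read from the data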;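 for Her2 level: lower value means less Her2 protein in the cells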;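 for viability: percent of carrier control wells set as 100% viability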). The conditions noted are these: 18-24 h, measured here: SKBR3 viability, ATP luminescence, at 10 µM.
The target in test [2] is Receptor tyrosine-protein kinase erbB-2 (Homo sapiens) (UniProt P04626). The description is as above. The conditions noted are these: 18-24 h, at 10 µM, stronger effect = lower value.
Test [3] can be described thus: SK-BR-3 cell growth inhibitors, pilot screen, 24 h, human (AID 572;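 active = viability at or below 10% of carrier control in both of two separate runs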;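 note: compound exposure lasted between 18 and 24 h rather than exactly 24 h; 100% = carrier-treated control wells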). The conditions noted are these: SK-BR-3 viability, CellTiter-Glo luminescence, at 10 µM, stronger effect = lower value.
Test [4] can be described thus: HUVEC growth inhibition – cell-based, human, primary screen (AID 575;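 active = viability at or below 30% in both replicate assays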;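 note: 100% = median of untreated cell wells with 0.1% DMSO on each plate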). The conditions noted are these: HUVEC proliferation, CellTiter-Glo luminescence, 72 h; at 10 µM; stronger effect = lower value.
A short description of test [5]: growth inhibitors of H69AR lung tumor, primary screen, human, duplicate replicates (AID 580).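 Note: 100% = mean luminescence of untreated wells and 0% = no signal.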 The following applies: H69AR lung tumor cells viability, ATP luminescence, 72 h; at 10 µM; stronger effect = lower value.
The nature of test [6]: reversal of MRP1-mediated doxorubicin resistance, pilot screen, H69AR cells, doxorubicin co-treatment (AID 601;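 active = viability loss from added drug above about 55%, and viability with drug at most 40%, in both replicates, limit read from the data, passing the limit was not always enough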). The conditions noted are these: CellTiter-Glo, 72 h, at 10 µM; for differential viability (reversal): stronger effect = higher value.
Test [7] in a line: 384-well plate pilot, post-Golgi transport modulator project, inhibition of yeast transport mutant growth (AID 636; in the data active = inhibition above about 31%). The following applies: absorbance 615 nm, about 18 h, stronger effect = higher value.
Test [8] can be described thus: growth suppression of yeast trafficking mutant, preliminary HTS, modulators of trafficking downstream of Golgi apparatus project, 1536-format plate, OD 615 nm (AID 637; in the data active = inhibition above about 30%). The following applies: yeast transport mutant growth, absorbance 615 nm, 18 h; stronger effect = higher value.
Test [9] in a line: OD615 S. cerevisiae growth inhibition, permissive medium, pilot counter-assay, permissive growth control for S. cerevisiae lifespan shortening project (AID 705;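 active = growth inhibition above 25% in both replicates, a cutoff set 3 SD above the mean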). The following applies: OD615, 24 h, at 10 µM, stronger effect = higher value.
A short description of test [10]: Restrictive medium S. cerevisiae growth inhibition, OD615, pilot screen of yeast lifespan reduction project, restrictive growth control (AID 706;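 active = growth inhibition above a set limit, 3 SD over mean compound inhibition, in both replicates, cut at about 43% in these data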;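 note: modified DeaD lifespan yeast strain shifted to restrictive glucose medium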). The following applies: OD615, 48 h, at 10 µM, stronger effect = higher value.
The nature of test [11]: viability gain of MRP-1-high H69AR cells under doxorubicin, pilot screen, MRP-1 activator project, CellTiter-Glo, duplicate (AID 807;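 active = viability increase at or above a cutoff of the median across tested compounds plus 3 SD, cut at about 8.5% in these data, passing the limit was not always enough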;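 note: compound pretreatment 18-22 h then 72 h combined with doxorubicin; 0% = doxorubicin alone and 100% = vehicle without doxorubicin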). The following applies: H69AR viability with doxorubicin, CellTiter-Glo luminescence; at 10 µM; stronger effect = higher value.
Test [12] in a line: growth suppression of beta-catenin knockout HCT116, pilot screen, human colon tumor cells (AID 823;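 active = cell viability at or below a set limit in both duplicate runs, the limit being the all-compound median minus 4 SD, cut at about 23% in these data, passing the limit was not always enough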;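 note: 0% = wells killed by 20 µM Hyamine and 100% = untreated DMSO cell wells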). The following applies: CellTiter-Glo, 60 h, at 10 µM, stronger effect = lower value.
Test [13] can be described thus: growth suppression of PTEN-deleted HCT116, pilot screen, cell-based, HCT116 clonal line, CellTiter-Glo (AID 824;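 active = viability at or below 27.92% in each of two runs, the all-compound median minus 4 SD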;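 note: 0% = 20 µM Hyamine control and 100% = vehicle cell control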). The conditions noted are these: 60 h, at 10 µM, stronger effect = lower value.
The nature of test [14]: inhibitors of the yeast RAM network, pilot screen, dse1pr::URA3 reporter, 5-FOA selection (AID 869;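 active = inhibition over a set limit, the all-compound mean plus 3 SD, in both replicate runs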;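 note: 0% = DMSO wells with no growth and 100% = 10 µM 1-NA-PP1 with full growth; RAM network block rescues cells from 5-FOA so hits raise OD615 growth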). The following applies: S. cerevisiae dse1pr::URA3 5-FOA growth, OD615, 2 d; at 10 µM; stronger effect = higher value; strain carries analog-sensitive mutant Cbk1 kinase.
Test [15] can be described thus: RAM signaling pathway blockade in yeast – S. cerevisiae, Pdr1DBD-CYC8 efflux-inhibited sensitized strain, primary screen (AID 1298;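 active = RAM network inhibition above 8.4% in each of two replicates, 3 SD over the compound average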;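 note: 0% = DMSO untreated cells without growth and 100% = 10 µM 1-NA-PP1 full growth; higher means more yeast growth rescued from 5-FOA killing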). The conditions noted are these: S. cerevisiae cbk1-as DSE1-URA3 strain, 5-FOA growth OD615, 2 d; at 50 µM; stronger effect = higher value.
The mark [16] stands for this setting: H69AR cells + 2 uM doxorubicin, measured here: viability with 2 uM doxorubicin, stronger effect = lower value.
Where [17] appears, read: H69AR cells, compound alone cytotoxicity.

Sequence of Receptor tyrosine-protein kinase erbB-2 (Homo sapiens) (P04626 whole entry, looked up): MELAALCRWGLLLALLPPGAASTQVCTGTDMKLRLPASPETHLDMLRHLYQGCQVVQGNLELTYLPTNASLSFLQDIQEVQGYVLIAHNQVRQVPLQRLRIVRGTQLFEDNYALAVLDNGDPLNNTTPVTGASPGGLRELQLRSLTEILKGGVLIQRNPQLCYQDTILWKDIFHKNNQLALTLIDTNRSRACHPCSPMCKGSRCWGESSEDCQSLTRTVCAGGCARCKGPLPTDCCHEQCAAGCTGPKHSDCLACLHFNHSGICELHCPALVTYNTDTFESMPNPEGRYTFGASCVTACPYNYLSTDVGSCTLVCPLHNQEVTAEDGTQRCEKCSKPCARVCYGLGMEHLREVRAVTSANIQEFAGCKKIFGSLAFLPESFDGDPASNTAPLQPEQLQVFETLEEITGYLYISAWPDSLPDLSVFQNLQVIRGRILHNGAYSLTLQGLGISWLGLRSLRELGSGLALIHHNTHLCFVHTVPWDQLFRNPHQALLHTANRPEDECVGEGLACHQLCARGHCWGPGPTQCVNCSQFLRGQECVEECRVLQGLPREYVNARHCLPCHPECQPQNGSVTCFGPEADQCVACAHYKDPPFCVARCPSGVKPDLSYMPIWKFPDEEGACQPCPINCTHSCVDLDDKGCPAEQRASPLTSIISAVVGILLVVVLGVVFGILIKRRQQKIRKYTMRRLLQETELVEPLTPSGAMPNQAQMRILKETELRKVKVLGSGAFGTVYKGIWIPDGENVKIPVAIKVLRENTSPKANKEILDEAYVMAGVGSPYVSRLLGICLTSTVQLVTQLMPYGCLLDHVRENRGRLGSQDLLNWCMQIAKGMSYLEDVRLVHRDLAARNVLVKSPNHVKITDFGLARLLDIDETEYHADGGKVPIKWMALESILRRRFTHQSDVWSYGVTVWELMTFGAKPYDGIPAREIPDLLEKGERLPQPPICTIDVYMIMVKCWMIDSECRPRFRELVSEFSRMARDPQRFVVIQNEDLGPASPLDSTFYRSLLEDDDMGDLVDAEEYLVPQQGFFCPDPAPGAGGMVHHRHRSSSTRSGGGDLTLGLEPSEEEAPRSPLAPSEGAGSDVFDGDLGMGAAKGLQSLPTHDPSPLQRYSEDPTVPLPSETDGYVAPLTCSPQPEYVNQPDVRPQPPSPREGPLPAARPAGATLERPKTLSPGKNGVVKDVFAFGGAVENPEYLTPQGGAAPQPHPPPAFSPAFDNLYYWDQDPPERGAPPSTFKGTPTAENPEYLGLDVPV

Consider `COc1cccc2cc(C(=O)N3CCN(c4ccc(C)cc4C)CC3)c(=O)oc12`, for which the viability in test [1] was 116%; in [3], 116% (inactive); in test [4] it was 93.7% (inactive); in test [5], 96.5% (inactive); in [6] (setting [16]) it was 88.5%; in [6] (setting [17]), 96.5%. The viability is 85.3% (inactive) in [12] and 74.3% (inactive) in [13]. In test [2], the Her2 level is 110% (inactive). The differential viability (reversal) in test [6] (H69AR cells + 2 uM doxorubicin) is 7.98% (inactive). Further, the inhibition in test [7] was -3.6% (inactive); in [8], -6.67% (inactive); in test [14], -0.005% (inactive). Further, the growth inhibition in [9] was -7.67% (inactive); in test [10] it was 5.05% (inactive). For the same compound, in test [11], the viability increase was -2.99% (inactive). In addition, the RAM network inhibition in [15] is 1.18% (inactive).
For `CC1CCCCN1CCNC(=O)c1ccc2c(=O)n(CCc3ccccc3)c(=O)[nH]c2c1` (stereo not given), the viability in test [1] is 91%; in [3] it was 91% (inactive); in test [4], 53.6% (inactive); in [5] it was 93.5% (inactive); in test [6] (setting [16]), 80.8%; in test [6] (setting [17]) it was 93.5%. The viability in [12] is 76.9% (inactive); in [13] it was 73.4% (inactive). For the same compound, in test [2], the Her2 level is 72.5% (inactive). Moreover, the differential viability (reversal) in test [6] (H69AR cells + 2 uM doxorubicin) was 12.7% (inactive). Also, the inhibition in test [7] is -5% (inactive); in [8], 1.17% (inactive); in test [14], 1.27% (inactive). The figures for the growth inhibition in test [9] and in test [10] were -23.3% (inactive) and -18.5% (inactive), respectively. The viability increase in test [11] was -4.81% (inactive). Besides, in test [15], the RAM network inhibition was 8.68% (inactive).
Regarding `COc1ccc(OC)c(C(C)NC=O)c1` (stereo not given), the viability in test [1] is 89%; in [3], 89% (inactive); in [4], 102% (inactive); in test [5], 99.5% (inactive); in test [6] (setting [16]) it was 99.2%; in test [6] (setting [17]), 99.5%. The viability in [12] is 95.2% (inactive); in test [13] it was 105% (inactive). The Her2 level in test [2] was 90.5% (inactive). For the same compound, in test [6] (H69AR cells + 2 uM doxorubicin), the differential viability (reversal) is 0.26% (inactive). The inhibition in test [7] was -6.89% (inactive); in test [8] it was -2.3% (inactive); in [14], 1.43% (inactive). Further, the growth inhibition in test [9] was -9.25% (inactive); in test [10], -7.95% (inactive). Also, the viability increase in test [11] is -0.64% (inactive). Besides, in test [15], the RAM network inhibition was -0.21% (inactive).
On to `COc1ccc(OC)c(C2CC(=O)NC(SC)=C2C#N)c1` (stereo not given), for which the viability was 102% in test [1]; 102% (inactive) in test [3]; 83.1% (inactive) in test [4]; 94.3% (inactive) in test [5]; 82.8% in test [6] (setting [16]); 94.3% in test [6] (setting [17]). Also, the values for the viability in test [12] and in [13] were 104% (inactive) and 92.6% (inactive), respectively. Moreover, in test [2], the Her2 level is 94% (inactive). For the same compound, the differential viability (reversal) in test [6] (H69AR cells + 2 uM doxorubicin) was 11.6% (inactive). The inhibition was -5.33% (inactive) in test [7], -9.02% (inactive) in test [8] and -0.015% (inactive) in test [14]. The growth inhibition is -11.4% (inactive) in test [9] and -5.61% (inactive) in [10]. Also, in test [11], the viability increase was 0.31% (inactive). For the same compound, the RAM network inhibition in [15] is 2.19% (inactive).
In the case of `Cn1nnnc1SCC(=O)Nc1ccccc1C(=O)NCc1ccccc1`, the viability in [1] was 99%; in test [3], 99% (inactive); in test [4], 108% (inactive); in test [5] it was 90.2% (inactive); in test [6] (setting [16]), 94.9%; in test [6] (setting [17]) it was 90.2%. The viability was 97.6% (inactive) in [12] and 97.8% (inactive) in [13]. For the same compound, the Her2 level in [2] is 98% (inactive). Moreover, the differential viability (reversal) in [6] (H69AR cells + 2 uM doxorubicin) is -4.73% (inactive). Further, the results for the inhibition in [7], in test [8] and in test [14] were -6.49% (inactive), -7.33% (inactive) and 1.04% (inactive), respectively. In addition, the values for the growth inhibition in test [9] and in [10] were -9.6% (inactive) and 4.06% (inactive), respectively. Besides, in [11], the viability increase was -2.1% (inactive). Moreover, the RAM network inhibition in test [15] was 7.35% (inactive).
As for `Cc1ccccc1NC(=O)C1CCCN(S(=O)(=O)c2cccc3cccnc23)C1` (stereo not given), the viability in test [1] was 90.5%; in test [3], 90.5% (inactive); in test [4], 94.6% (inactive); in test [5], 93.2% (inactive); in [6] (setting [16]), 92.2%; in [6] (setting [17]), 93.2%. Also, the values for the viability in test [12] and in [13] were 82.1% (inactive) and 81.2% (inactive), respectively. The Her2 level in [2] was 96.5% (inactive). Further, the differential viability (reversal) in test [6] (H69AR cells + 2 uM doxorubicin) was 0.99% (inactive). Besides, the inhibition in test [7] is -1.73% (inactive); in test [8], -5.25% (inactive); in [14], 3.01% (inactive). In addition, the growth inhibition was -13.1% (inactive) in test [9] and -16.6% (inactive) in test [10]. In addition, the viability increase in [11] is -2.23% (inactive). Also, the RAM network inhibition in [15] was 1.93% (inactive).
For the compound `COc1ccc(CNC(=O)c2nnn(Cc3ccc(OC)cc3)c2N)cc1`, the viability in test [1] was 89.5%; in test [3] it was 89.5% (inactive); in test [4], 77.5% (inactive); in test [5], 86.5% (inactive); in test [6] (setting [16]), 88.3%; in test [6] (setting [17]), 86.5%. Also, the viability was 91% (inactive) in test [12] and 85.4% (inactive) in test [13]. The Her2 level in test [2] is 101% (inactive). Also, in test [6] (H69AR cells + 2 uM doxorubicin), the differential viability (reversal) was -1.82% (inactive). Moreover, the inhibition in test [7] is -2.69% (inactive); in test [8], 3.17% (inactive); in [14] it was 1.69% (inactive). Besides, the growth inhibition in test [9] is -3.35% (inactive); in test [10] it was -1.51% (inactive). In addition, the viability increase in test [11] is -3.08% (inactive). Further, in test [15], the RAM network inhibition is 2.66% (inactive).
As to `CCOc1ccc(NC(=O)CN(c2cc(C)cc(C)c2)S(=O)(=O)c2c(C)noc2C)cc1`, the viability in [1] is 94%; in test [3], 94% (inactive); in [4], 85.2% (inactive); in test [5] it was 74.7% (inactive); in [6] (setting [16]), 74.2%; in test [6] (setting [17]), 74.7%. Moreover, the viability is 102% (inactive) in [12] and 97.2% (inactive) in [13]. Further, the Her2 level in [2] was 90.5% (inactive). Also, the differential viability (reversal) in test [6] (H69AR cells + 2 uM doxorubicin) was 0.455% (inactive). For the same compound, the inhibition in test [7] is 1.67% (inactive); in test [8], -1.83% (inactive); in test [14] it was 2.2% (inactive). Further, the growth inhibition in test [9] is -19.5% (inactive); in test [10], -16.8% (inactive). Moreover, the viability increase in test [11] is -3.54% (inactive). Moreover, the RAM network inhibition in test [15] is 8.99% (inactive).
On to `Cn1cnc2cc(NC(=O)c3ccc(Cl)cc3)ccc21`, for which the viability was 91.5% in test [1]; 91.5% (inactive) in [3]; 88.1% (inactive) in test [4]; 93% (inactive) in test [5]; 95.2% in [6] (setting [16]); 93% in test [6] (setting [17]). Further, the viability in test [12] is 94.5% (inactive); in test [13], 96.5% (inactive). Besides, the Her2 level in test [2] is 90.5% (inactive). Moreover, the differential viability (reversal) in test [6] (H69AR cells + 2 uM doxorubicin) is -2.15% (inactive). Also, the inhibition is -4% (inactive) in test [7], -3.33% (inactive) in [8] and 0.75% (inactive) in test [14]. In addition, the values for the growth inhibition in [9] and in test [10] were 0.595% (inactive) and 7.51% (inactive), respectively. Besides, the viability increase in test [11] was 0.08% (inactive). Moreover, the RAM network inhibition in test [15] was -1.41% (inactive).
Take `COc1ccc(-n2c(Cc3cccn3C)nnc2SCC(N)=O)cc1`: the viability was 94.5% in test [1]; 94.5% (inactive) in test [3]; 112% (inactive) in test [4]; 97.5% (inactive) in test [5]; 94.8% in test [6] (setting [16]); 97.5% in test [6] (setting [17]). The values for the viability in test [12] and in [13] were 97.6% (inactive) and 94.4% (inactive), respectively. The Her2 level in test [2] was 95% (inactive). Further, the differential viability (reversal) in [6] (H69AR cells + 2 uM doxorubicin) is 2.7% (inactive). Also, the inhibition was 0.64% (inactive) in [7], -3.5% (inactive) in test [8] and 1.42% (inactive) in test [14]. Further, the growth inhibition is 8.68% (inactive) in [9] and 5.57% (inactive) in test [10]. Also, the viability increase in [11] was -2.07% (inactive). The RAM network inhibition in test [15] was 0.63% (inactive).
